A selection: hits, their analogues and other compounds. The true share with any hit is near 1.8%.
Peg3 imprint: qHTS Assay for Compounds that Induce Erasure of Genomic Imprints; mouse ES Peg3-LacZ reporter, beta-gal luminescence, 40 h; Potency, µM (series often up to 60.7 µM), for the others: at the highest dose activity change, positive = activation, hits mostly activators; hit rate 0.02% among 110,000; AID 1948, 2009
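Readout: BetaGlo luminescence (5 min, room temp) for LacZ from the normally silent maternal Peg3 allele in female Peg3LacZ-Neo ES cells. Cells 300/well, 40 h, 37C, 5% CO2. Data normalized per plate to negative controls.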
p53ts 39C tox: qHTS Screen for Compounds that Selectively Target Cancer Cells with p53 Mutations: Cytotoxicity of p53ts Cells at the Nonpermissive Temperature; H1299-p53A138V viability at 39C, ATP luminescence, 24 h; Potency, µM (highest dose often 46.1 µM), for inactives: top-dose activity change, negative = cell killing, most hits filed as cytotoxic; hit rate 1.5% among 130,000; AID 902, 2007; also: % is scaled to controls: 0 for no effect and ±100 for the full control effect; nearly all actives have a fitted effect of over 55% in size
p53ts 32C kill: qHTS Screen for Compounds that Selectively Target Cancer Cells with p53 Mutations: Cytotoxicity of p53ts Cells at the Permissive Temperature. H1299-p53A138V at 32C, ATP luminescence viability, 24 h. Potency, µM (top dose mostly 46.1 µM), for the others: at the top dose activity change, negative = cytotoxicity, most hits filed as cytotoxic. hit rate 0.93% among 130,000. AID 924, 2007;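 also: 0% = DMSO and -100% = full killing by reference compound; nearly all actives have a fitted effect of over 55% in size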
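Viability by ATPlite luminescence after 24 h compound treatment (up to 46 uM) at the permissive 32C. Cells are H1299 carrying p53 A138V. Scale runs from DMSO basal to 100 uM tamoxifen as full kill; AC50 from Hill fits.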
IkB signaling: IkB Signaling | AID 445, 2006 | hit rate 0.04% among 110,000 | Potency, µM (doses to about 57.1 µM), for inactives: top-dose IkBa stabilization activation | ABC-DLBCL IkBa-CBG/CBR dual luciferase ratio, 4 h; response scale: scaled: untreated 0%, proteasome inhibitor 100%; active = well fitted curve in the direction sought with a large enough effect in the signal ratio, not every such curve was filed as active; inconclusive = small, poorly fitted or top-dose-only effect, or a change in a side signal; the % refers to the signal ratio;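 also: the direction sought is a rising ratio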
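Luminescence ratio of IκBα-fused green versus native red beetle luciferase in OCI-Ly3 cells, 4 h post-doxycycline with compound; red signal alone, scaled from basal (0%) to zero light (-100%), flagged nonspecific or cytotoxic effects.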
The depositor's hits bear a star; ? = inconclusive; . = no result given; ! = not active in a repeat; [ ] = another dose, or the depositor's remark. Unless noted, calls follow the shape of the dose curve; as a rule, active = well fitted curve in the direction sought with a large enough effect; inconclusive = small, poorly fitted or top-dose-only effect, or another doubt; inactive = no such curve, though single readings can be large; an effect the other way counts as inactive or inconclusive. Potency is read from the fitted curve at half-maximal effect.

SMILES | Peg3 imprint | p53ts 39C tox | p53ts 32C kill | IkB signaling
C[C@H]1CC[C@@H]2[C@@H](C)C(=O)O[C@H]3O[C@@]4(C)CC[C@@H]1[C@]32OO4 | . | . | . | -1%[11.4 µM]
COC(=O)/C(C)=C\CC12OC(C)(C)C3CC(C=C4C(=O)c5c(OC)c6c(c(CC=C(C)C)c5OC431)OC(C)(CCC=C(C)C)C=C6)C2=O (centres undefined) | -42% | 6.3µM* | 4µM* | .
C[C@@H]1O[C@@H](O[C@H]2C[C@@H](O)[C@]3(CO)[C@@H]4[C@@H](O)C[C@]5(C)[C@H](C6=CC(=O)OC6)CC[C@@]5(O)[C@H]4CC[C@@]3(O)C2)[C@H](O)[C@H](O)[C@@H]1O | . | . | . | -8%
COc1cc2c(cc1O)CCN[C@H]2C | . | . | . | -1%[11.4 µM]
CC(C)[C@@]1(NC(=O)[C@@H]2C=C3c4cccc5[nH]cc(c45)C[C@@H]3N(C)C2)O[C@]2(O)[C@H]3CCCN3C(=O)[C@H](Cc3ccccc3)N2C1=O | . | . | . | 0%
O=C1C=CC(=O)C(Cl)=C1 | -18% | . | . | .
Cc1oc(-c2ccccc2Cl)nc1CN1C(=O)CN=C(c2ccccc2)c2cc(Cl)ccc21 | -14%[10.9 µM] | -8% | -4% | ?
CCCOc1ccc(C(=O)Nc2ccc(-c3cc4ccccc4oc3=O)c(C)c2)cc1 | -20%[10.9 µM] | 6.3µM* | ? | ?
COc1ccc2c(c[n+](C)c3c4cc5c(cc4ccc23)OCO5)c1OC | -32% | 13µM* | 5µM* | ?
CCCCCCn1c(O)c(C=NC2CCCCC2N)c(=O)[nH]c1=O (centres undefined) | -47% | 5µM* | 4µM* | 1%
O[N+]1=CC=CCC1=S.On1ccccc1=S.[Zn] | -31% | 4µM* | 0.79µM* | .
CC(=O)Oc1ccc(/C=C/c2cc(OC(C)=O)cc(OC(C)=O)c2)cc1 | -51% | 6.3µM* | 7.9µM* | .
COc1cc2c(cc1OC)[C@]13CC[N@+]4(C)CC5=CCO[C@H]6CC(=O)N2[C@@H]1[C@@H]6[C@@H]5C[C@]34O | . | 13%[9.22 µM] | 2%[9.22 µM] | 0%[11.4 µM]
CCc1ccccc1Nc1nn2c(=O)c3ccc(C(=O)Nc4cc(C)cc(C)c4)cc3nc2s1 | 1%[10.9 µM] | 4µM* | 3.2µM* | ?
[CH3][Hg][Cl] | -46% | 16µM* | 9%[1.84 µM] | ?
O=c1cccc2n1C[C@@H]1C[C@H]2CN2CCCC[C@H]12 | . | . | . | 3%[11.4 µM]
Cc1ccc(NC(=O)Nc2ccc3nc(N4CCN(C)CC4)cc(C)c3c2)cc1F | 4%[10.9 µM] | ? | 25µM* | -6%
O=C(c1ccccc1)[C@H]1[C@H](c2ccccc2[N+](=O)[O-])N1C1CCCCC1 (some centres undefined) | -21%[10.9 µM] | -23%[9.22 µM] | 1%[9.22 µM] | 5µM*
COc1ccc2c(c1O)-c1cccc3c1[C@H](C2)N(C)CC3 | . | -4% | -10% | 0%
COC(=O)C1CN(C#N)N(c2ccc(Cl)cc2)C12c1ccccc1-c1ccccc12 (centres undefined) | . | 11µM* | 4µM* | .
CC(C)(C)NC[C@H](O)c1ccccc1Cl | . | -9% | -6% | -2%
O=C(O)/C=C\c1ccc[c]([Sb](=[O])([OH])[OH])c1 | . | 11%[9.22 µM] | 9%[9.22 µM] | 2%[11.4 µM]
CO[C@@H](C)[C@](O)(C(=O)OC1=CCN2CC[C@H](O)[C@H]12)C(C)C | . | . | . | 3%[11.4 µM]
CCCOC(=O)COc1cc(C)cc2oc(=O)c3c(c12)CCC3 | -11% | -2% | 1% | 2%
Cc1nc2cc(C(F)(F)F)ccc2n1C1CCN(Cc2nnnn2Cc2cccs2)CC1 | -14% | -7% | -3% | 3%
SMILES | Peg3 imprint | p53ts 39C tox | p53ts 32C kill | IkB signaling
CCCCCCCCCOc1ccc2[nH]cc(CCN)c2c1 | -34% | 32µM* | ? | ?
CCN(CC)C(=O)N[C@@H]1C=C2c3cccc4[nH]cc(c34)C[C@@H]2N(C)C1 | . | . | . | -4%
O=C(O)[C@@H](O)[C@@H](O)C1[O][Sb][O][C@@H]1CO (some centres undefined) | -17%[10.9 µM] | . | . | .
COc1ccc(/C=C/C(=O)Nc2ccc(C)cc2)cc1 | -14%[10.9 µM] | -14% | ? | 6%
COc1ccc2[nH]cc(CCN)c2c1 | -18% | 6% | 8% | 0%
CCOc1ccc2nc(NC(=O)c3cccn(Cc4ccc(C)cc4)c3=O)sc2c1 | 9%[10.9 µM] | 1% | 0% | -2%
CC(=O)c1c(C)nc2ccccc2c1N | -34% | 10µM* | 13µM* | 1%
C=C[C@@H]1CN2CC[C@H]1C[C@H]2[C@@H](O)c1ccnc2ccccc12 | . | . | . | 2%[11.4 µM]
O=C(Cn1c(=O)n(Cc2ccccc2)c(=O)c2sc3ccccc3c21)NCc1ccccc1Cl | 13%[10.9 µM] | 32µM* | 13µM* | 0%
Oc1ccc2c3c1O[C@H]1c4c(c5ccccc5n4Cc4ccccc4)C[C@]4(O)[C@H](C2)N(CC2CC2)CC[C@@]314 | -29% | 32µM* | ? | ?
CCn1nc(-c2ccccc2)nc2c(=O)n(C)c(=O)nc1-2 | -98% | 4µM* | 0.63µM* | ?
Cc1c([C@@H](C)C2NC[C@H](C)C[C@@H]2O)ccc2c1C[C@@H]1[C@H]2CC=C2C[C@@H](O)CC[C@@]21C (some centres undefined) | -22%[10.9 µM] | . | . | .
CC[C@@H]1CN2CC[C@@H]1C[C@H]2[C@@H](O)c1ccnc2ccc(OC)cc12 | . | . | . | -1%[11.4 µM]
CN[C@H]1[C@H](C)O[C@@H](O[C@@H]2C/C=C(/C)C/C(C)=C\C=C/CC[C@@H](C)CNC(=O)/C=C\C=C/[C@H]2C)C[C@@H]1O | . | . | . | 1%[11.4 µM]
CCCCC/C=C\C/C=C\C/C=C\C/C=C\CCCC(=O)N(Cc1ccc(O)c(Cl)c1)Cc1ccc(O)c(Cl)c1 | 25% | . | . | .
Cc1nc2ccccc2c(=O)n1-n1cnnc1 | -4% | -8% | 21% | 2%
[Cl][Pd][Cl].[S-]C1=C2N=CN[C-]2[NH+]=C[N-]1.[S-]c1ncnc2[nH]cnc12 | 19%[10.9 µM] | . | . | .
C=C(C)[C@H]1[C@H]2OC(=O)[C@@H]1[C@]1(O)C[C@H]3O[C@]34C(=O)O[C@H]2[C@]14C | . | . | . | 0%[11.4 µM]
COC(=O)[C@]1(C)CC[C@@]2(C)CC[C@@]3(C)C4=CC=C5C(=CC(=O)C(O)=C5C)[C@@]4(C)CC[C@@]3(C)C2C1 (some centres undefined) | -45% | 13µM* | 10µM* | .
C[C@H]1CC[C@]2(NC1)O[C@@H]1C[C@@H]3[C@@H]4CC=C5C[C@H](O)CC[C@@]5(C)[C@H]4CC[C@@]3(C)[C@H]1[C@@H]2C | . | . | . | 1%[11.4 µM]
Cc1ccc(C(=O)Nc2c(C(=O)Nc3ccc(C)c(C)c3)sc3nc(C)cc(C)c23)cc1 | -5%[10.9 µM] | 6.3µM* | -24% | -1%
Cc1ccccc1Cn1cccc(C(=O)Nc2nc3ccccc3s2)c1=O | -29%[10.9 µM] | 10µM* | 11% | 3%
COc1ccc2nc(NC(=O)c3nc(S(=O)(=O)Cc4cccc(C)c4)ncc3Cl)sc2c1 | -35%[10.9 µM] | 10µM* | 20µM* | ?
Cc1nc(-c2ccc(-c3ccc(C(=O)N4CCc5cc6c(cc54)C4(CCN(C)CC4)CO6)cc3)c(C)c2)no1 | -36% | 10µM* | 16µM* | ?
[Cd+2].[Cl-].[Cl-] | -22% | 1.3µM* | . | 4µM*
